# The source made the active and inactive calls. Rule for the calls: active = hit-call score of the fitted dose curve at least 0.9, where 1 is the maximum; inactive = score below 0.9.
# Read-out: CYP3A5 (gene 1577)
# Assay: LTEA_HepaRG_CYP3A5: Life Technologies and Expression Analysis (LTEA) Assay for CYP3A5 using HepaRG (AID 2283493)
# Settings: mRNA level, 48 h; actives raise or lower the signal
# Method in brief: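 HepaRG plated 48 h, switched to serum-free induction medium, chemicals added 48 h (max 100 uM, half-log, 0.5% DMSO). RNA isolated; CYP3A5 by TaqMan qRT-PCR. Gain/loss vs DMSO.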
SMILES,outcome,AC50
CCOC(=O)CCC(=O)OCC,inactive,–
CCc1c(C(=O)NN2CCCCC2)nn(-c2ccc(Cl)cc2Cl)c1-c1ccc(Br)cc1,–,50 µM (active)
Nc1nc(N)c2nc(CNc3ccc(C(=O)N[C@@H](CCC(=O)O)C(=O)O)cc3)cnc2n1,–,0.0852 µM (active)
CCCCCCCCCCO,inactive,–
CCCCN(CCCC)CCCC,inactive,–
Oc1ccc2ccccc2c1N=Nc1ccccc1,–,8.1 µM (active)
CCOC(=O)C(C)(C)Oc1ccc(Cl)cc1,inactive,–
CCCc1cc(=O)[nH]c(=S)[nH]1,inactive,–
CC1(C)CC(N=C=O)CC(C)(CN=C=O)C1 (stereo not drawn),inactive,–
CCOc1ccc2c(c1)C(C)=CC(C)(C)N2,inactive,–
Cc1cccc([N+](=O)[O-])c1C,inactive,–
O=c1[nH]cc(F)c(=O)[nH]1,inactive,–
Cc1cc(=O)[nH]c(=S)[nH]1,inactive,–
Nc1ccc(S(=O)(=O)c2ccc(N)cc2)cc1,inactive,–
C=CCOC(=O)c1ccccc1C(=O)OCC=C,inactive,–
C=CCc1ccc(O)c(OC)c1,inactive,–
CCCCCCC(=O)OCC,inactive,–
CCNc1cccc(C)c1,inactive,–
O=c1c(O)c(-c2ccc(O)c(O)c2)oc2cc(O)cc(O)c12,inactive,–
COc1ccc2c(c1)c(CC(=O)O)c(C)n2C(=O)c1ccc(Cl)cc1,inactive,–
COc1ccc(S(=O)(=O)N2C(=O)[C@@](c3ccccc3OC)(N3C[C@H](O)C[C@H]3C(=O)N(C)C)c3cc(Cl)ccc32)c(OC)c1,–,13.2 µM (active)
CCCCCCCCCCCC(=O)OC,inactive,–
Cc1ccc(C(C)C)c(O)c1,inactive,–

# Source: PubChem BioAssay (EPA / NIEHS)
